Results filed as inconclusive are left out. Unmarked numbers belong to inactive results. Activity calls are given as the source filed them. Calls follow the shape of the dose curve; as a rule, active = well fitted activation curve with a large enough effect; inconclusive = small, poorly fitted or top-dose-only effect; inactive = no such curve, though single readings can be large or run the other way. Square brackets hold non-standard residues; d marks the D form. Peptide text beside a SMILES is read from it. * marks the point of attachment. ξ: configuration not given here. ξTyr(βOH) = NC(C(=O)O)C(O)c1ccc(O)cc1; AMC = Cc1cc(=O)oc2cc(N*)ccc12; Cbz = O=C(OCc1ccccc1)*
These compounds were tested against Cellular tumor antigen p53 (Homo sapiens) (UniProt P04637) (assay: Primary qHTS for small molecule compounds that upregulate eGFP-tagged delta133p53alpha (in N-terminal) cells. (AID 2060322; also: nearly all actives have a fitted effect of over 75% in size;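 as to activation: series mostly up to about 56 µM; 0% = DMSO vehicle and 100% = reference activator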)). Conditions: NCI-H358 eGFP-delta133p53alpha fluorescence, 24 h; activation: active compounds read high.
Sequence of Cellular tumor antigen p53 (Homo sapiens) (P04637 whole entry, looked up): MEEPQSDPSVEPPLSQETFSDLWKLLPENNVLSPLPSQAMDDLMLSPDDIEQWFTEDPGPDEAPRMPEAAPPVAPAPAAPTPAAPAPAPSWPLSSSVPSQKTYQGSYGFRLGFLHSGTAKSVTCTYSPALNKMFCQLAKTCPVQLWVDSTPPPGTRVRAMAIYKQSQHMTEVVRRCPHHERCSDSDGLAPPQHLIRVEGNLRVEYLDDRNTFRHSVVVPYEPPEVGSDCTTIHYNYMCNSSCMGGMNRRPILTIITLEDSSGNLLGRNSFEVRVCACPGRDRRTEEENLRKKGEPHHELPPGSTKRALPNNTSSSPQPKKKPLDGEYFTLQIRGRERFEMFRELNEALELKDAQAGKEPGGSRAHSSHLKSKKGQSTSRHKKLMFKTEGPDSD
Method in brief: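 NCI-H358 cells pre-induced 24 h with 10 ng/ml doxycycline to express N-terminal eGFP-delta133p53alpha, then dosed 24 h at 37C without doxycycline; fixed, Hoechst-stained, GFP intensity by laser scanning cytometry, normalized to DMSO (0%) and 57.5 uM 5-azacytidine (100%).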
Compound `CC1CCC2C(C)(C)C(O)C(O)CC2(C)C12Cc1c(O)cc(CO)c(C=O)c1O2` (stereo not given) has an activation of 0.763%.
Compound `CC(=O)OC1(C)CC(O)C2(O)C=COC(OC3OC(CO)C(O)C(O)C3O)C12` (stereo not given) has an activation of -16.8%.
For `C[C@@H]1C(=O)O[C@H]2C[C@]34[C@H]5C[C@@H](C(C)(C)C)[C@]36[C@@H](OC(=O)[C@H]6O)O[C@]4(C(=O)O5)[C@]21O`, the activation was -22.1%.
`COC(=O)C1=COC(O[C@@H]2O[C@H](CO)[C@@H](O)[C@H](O)[C@H]2O)[C@@H]2[C@@](C)(O)[C@@H](OC(=O)/C=C/c3ccccc3)C[C@]12O` (stereo not given in full) showed an activation of 15.2%.
With `COC1OC(O)C2(CCC3(O2)C(C)CC2OC(=O)C4(C)CCCC3(C)C24)C1O` (stereo not given) the activation was 9.92%.
`CC1(CO)CC(O)C2(C)CCC3(C)C(=CCC4C5(C=O)CCC(OC6OC(C(=O)O)C(O)C(O)C6OC6OC(C(=O)O)C(O)C(O)C6O)C(C)(C)C5CCC43C)C2C1` (stereo not given) gave an activation of -10.7%.
Compound `O=C(O)CC/C=C\C[C@H]1CO[C@@H](c2ccccc2Cl)O[C@H]1c1ccccc1O` has an activation of -9.67%.
In the case of `CC(C)C1NC(=O)CNC(=O)C2CCCN2C(=O)C(Cc2c[nH]c3ccccc23)NC(=O)CNC(=O)C(C(O)c2ccc(O)cc2)NC(=O)CNC1=O` (stereo not given) (cyclo(G[ξTyr(βOH)]GWPGV); configuration not given here), the activation is reported as -9.92%.
With `Cc1cc(=O)oc2cc(NC(=O)[C@H](CCC(=O)O)NC(=O)[C@H](CC(C)C)NC(=O)[C@H](CC(C)C)NC(=O)OCc3ccccc3)ccc12` (Cbz-Leu-Leu-Glu-{AMC}) the activation was 2.33%.
`C/C=C(\C)C(=O)O[C@@H](C)[C@H]1CC[C@]2(O)C3CCC4C[C@@H](OC5CC(OC)C(OC6CC(OC)C(OC7CC(OC)C(OC8OC(C)C(OC9OC(CO)C(O)C(O)C9O)C(OC)C8O)C(C)O7)C(C)O6)C(C)O5)CC[C@]4(C)C3[C@H](O)[C@@H](O)[C@]12C` (stereo not given in full) showed an activation of 8.04%.
For `N#Cc1cc(CN2CCC(Nc3ncnc4sc(Cl)cc34)CC2)ccc1F`, the activation was 5%.
`CC1(O)CCCC2(C)C1CCC13CC(CO)C(CCC12)C3` (stereo not given) showed an activation of 0%.
Compound `O=C(Cc1ccc(Cl)cc1)Nc1cnccc1C(=O)O` has an activation of -12.3%.
Compound `C=C[C@@]1(C)CCC2C(=CCC3[C@]2(C)CCC[C@@]3(C)C(=O)O)C1` (stereo not given in full) has an activation of -12.2%.
`C=C1CCC2C(C)(C)CC(O)CC2(C)C1CCC(C)CC(=O)O` (stereo not given) was tested, and the activation was 2.68%.
For `CO[C@@H]1CC(OC2CCC3(C)C(CCC45CCC(C6=CC(=O)OC6)C(C)(CCC43)C5=O)C2)O[C@H](C)[C@@H]1O[C@@H]1O[C@H](CO[C@@H]2O[C@H](CO)[C@@H](O)[C@H](O)[C@H]2O)[C@@H](O)[C@H](O)[C@H]1O` (stereo not given in full), the activation was 1.53%.
With `O=C(Nc1nc2cc(C(F)(F)F)cc(NC3CC3)n2n1)c1cccnc1` the Potency was 4.78 µM (active).
Work on `COc1ccc([C@H]2Cc3cccc(O)c3C(=O)O2)cc1` yielded an activation of 3.05%.
In the case of `COc1cc(CO)cc(OC)c1O[C@@H]1O[C@H](CO)[C@@H](O)[C@H](O)[C@H]1O`, the activation is reported as -2.68%.
With `CC(C)(C)c1ccc(-c2nc3ccccc3[nH]2)cc1` the activation was -14.3%.
Compound `C[C@]1(OC(=O)/C=C/c2ccccc2)C[C@H](O)[C@]2(O)C=CO[C@@H](O[C@@H]3O[C@H](CO)[C@@H](O)[C@H](O)[C@H]3O)C12` (stereo not given in full) has an activation of -18.3%.
`CC(C)(C)c1ccc(NC(=O)N2CCN(c3ncccc3Cl)CC2)cc1` showed an activation of -11.5%.
`C/C(=C\CCC(C)(C)O)CCO[C@@H]1O[C@H](CO[C@@H]2O[C@@H](C)[C@H](O)[C@@H](O)[C@H]2O)[C@@H](O)[C@H](O)[C@H]1O` gave an activation of 0%.
For `COc1cc(/C=C/C(=O)O[C@@H]2C[C@@](O)(C(=O)O)C[C@@H](O)[C@@H]2O)ccc1O`, the activation was -1.53%.
Work on `CC1(C)CC[C@]2(C(=O)O[C@@H]3O[C@H](CO)[C@@H](O)[C@H](O)[C@H]3O)CC[C@]3(C)C(=CCC4[C@@]5(C)C[C@@H](O)[C@H](O)[C@@](C)(CO)C5[C@H](O)C[C@]43C)C2C1` (stereo not given in full) yielded an activation of 3.82%.
For `CC1=C(C)C(=O)OC(C(C)C2CCC3C4CC=C5CC(OC6OC(COC7OC(CO)C(O)C(O)C7O)C(O)C(O)C6O)CC(O)C5(C)C4CCC23C)C1` (stereo not given), the activation was 9.16%.
`O=C(OCC(O)CO[C@@H]1O[C@H](C(=O)O)[C@@H](O)[C@H](O)[C@H]1O)c1ccccc1` (stereo not given in full) gave an activation of -13%.
For `C=C[C@@]12COC(=O)C(=C)[C@@H]1[C@@H](O)[C@H](C(=C)C(=O)OC)[C@@H](O)C2`, the activation was -7.63%.
`N#Cc1ccc(N2N=C3c4ccc(C(=O)O)cc4CC[C@@H]3[C@@H]2C2CCCC2)cc1Cl` was tested, and the activation was -25%.
For `O=C(OCC12OC1C=CC(OC(=O)c1ccccc1)C2O)c1ccccc1` (stereo not given), the activation was 10.7%.
Potency is read from the fitted curve at half-maximal effect.
